The whole screen tested about 48,000 compounds, of which about 13,000 (27%) showed an effect of 50% or more. The list shows a part of the results.
system: Wolbachia pipientis; assay: Anti-Wolbachia Cell-Based Screen; assay type: functional; parameters: scale not given: in the data most compounds retested in dose-response had high values; details: 5 µM

SMILES	Percent Effect [%]
CCN(CC1CN(Cc2ncc[nH]2)CCO1)c1cccnn1 (stereo not drawn)	4.051
COC(=O)C1CN(CC(=O)Nc2cccc(OC)c2)c2ccccc21 (stereo not drawn)	10.48
CCn1nc(C)c(CCNC(=O)c2cccc(NCC(=O)O)c2)c1C	-5.115
CC(C)CCN(C)Cn1ncc2cn(-c3ccccc3)nc2c1=O	5.11
Cn1ccnc1C(O)c1ccccc1N1CCN(Cc2ccsc2)CC1 (stereo not drawn)	129.7
CC(=O)N1CCC(c2cccc(NC3CCOCC3)n2)CC1	84.73
CC(=O)N1CCCC(c2ccc3sc(N)nc3n2)C1 (stereo not drawn)	125
CC(=O)NCCC(=O)Nc1cccc(N2CCN(CC3CC3)CC2)c1	8.668
Cc1cc(-c2cnn(CCNC(=O)CCn3cccn3)c2C2CC2)on1	139.3
O=C(O)c1cnc2c(cnn2C2CCCC2)c1	-9.214
Cc1cc(NC(=O)c2ccc(N3CCOCC3)c(F)c2)[nH]n1	-5.615
O=C(c1ccc(S(=O)(=O)NC2CCC2)cc1)N1CC[C@H]2CNC[C@H]21	-0.3981
O=C(C1COCCO1)N1CCN(Cc2ccc3c(c2)CCO3)CC1 (stereo not drawn)	2.717
O=c1ccn(Cc2nc(-c3ccccc3F)cs2)c(=O)[nH]1	-9.097
CN(C)C(=O)[C@H]1C[C@@H]2CN(c3ncccn3)C[C@H]1O2	10.85
O=C(O)C(F)(F)F.O=C(O)C(F)(F)F.c1ccc(OCc2n[nH]c3c2CN(Cc2cccs2)C3)nc1	-9.854
CN1[C@H](Cn2cncn2)C[C@@H]2CN(C3CCOCC3)CC[C@@H]21.O=C(O)C(F)(F)F.O=C(O)C(F)(F)F	8.742
O=C(Nc1ccccc1)N1CCc2nc(C(=O)N3CCCC3)sc2CC1	124.8
CN1CCN(c2ncnc3c2CCN(c2ncc(F)cn2)CC3)CC1.O=C(O)C(F)(F)F	6.683
CCn1cncc1Cn1cccc(C(F)(F)F)c1=O	2.585
CCn1cnnc1CCNCc1c[nH]nc1-c1ccc(F)cc1	-1.595
OC1(CNc2ccc(Br)cn2)CCC1	-10.9

SMILES	Percent Effect [%]
Cc1nc2c(c(NCc3nc4ccccc4s3)n1)CCNCC2	4.643
CN1CCCC(CCCc2cccnc2)(C(N)=O)C1 (stereo not drawn)	112
Cc1ccc(OCCC(=O)N(C)CC(=O)Nc2cc(C)on2)c(C)c1	1.593
Cc1ccc(C(=O)N2CCN(CCCSCC#N)CC2)o1	-4.6
Cc1ccc(OCCC(=O)N(C)CCC#N)cc1C	-4.451
Cc1nc(-c2ccccc2C(=O)O)cc(C2CCN(C(C)C)C2)n1 (stereo not drawn)	107.2
CC(O)CN1CCN(C(=O)c2cccc3[nH]ncc23)CC1 (stereo not drawn)	5.765
CC(C)c1nc(C2CCCN(C(=O)CN3CCN(C)CC3)C2)no1 (stereo not drawn)	-17.54
NC(=O)C1CCCN(Cc2c(-c3ccco3)[nH]c3ncccc23)C1 (stereo not drawn)	-7.112
Cc1ccc(S(=O)(=O)NC(=O)CCOCc2ccccc2)s1	4.537
CC1CCC(NS(=O)(=O)CC(=O)NCC2CCC2)CC1 (stereo not drawn)	101.5
COc1ccc(C(C)Nc2ncc(C(N)=O)cc2Cl)c(OC)c1 (stereo not drawn)	7.521
O=C(NC1CCCc2c1[nH]c1ccc(F)cc21)c1n[nH]c2c1CCCC2 (stereo not drawn)	120.6
Cc1ccnc2c1NC(=O)CN2C(=O)CCC(F)(F)F	-8.698
O=C(c1ccncc1)N1CCCN(Cc2nnc(C3CC3)o2)CC1	-12.73
COc1ccnc(N2CCN(C(=O)c3ccn(C)c(=O)c3)CC2)n1	101.7
CCCc1n[nH]c(C2CN(C(=O)c3ccco3)CCO2)n1 (stereo not drawn)	-0.9471
CC(C)N1CCCn2nc(C(=O)NCCc3c[nH]cn3)cc2C1	-16.95
CCOc1cc(/C=C/c2ncc(C(=O)O)s2)cc(Cl)c1OC	3.266
CS(=O)(=O)N1CCCC12CCN(Cc1nccs1)C2.O=C(O)C(F)(F)F (stereo not drawn)	-1.689
CCOc1cccc(COC(=O)c2cscn2)n1	-4.907
CN(C)CC1CSCCCN1C(=O)c1cccc(C(F)(F)F)c1 (stereo not drawn)	90.72

SMILES	Percent Effect [%]
CCc1nc2ccccc2c(=O)n1CC1(O)CCN(C(=O)COC)CC1.Cl	76.81
O=C(NCCO)C1(Cc2cc(-c3ccc(F)cc3F)no2)CCOCC1	-8.546
Cc1csc2c(=O)n3c(nc12)CCN(C(=O)c1ccccn1)CC3	118.3
COCCCNC(=O)c1c(C)noc1C(C)C	99.64
Cc1nn(CCO)cc1CN1CCCN(C2CCCC2)CC1	15.64
Cc1ccc(NC2CCN(C(=O)COc3ccccc3)CC2)nn1	80.33
CC(=O)C(C)CC(=O)N(Cc1cccc(C)c1)C(C)C (stereo not drawn)	-23.01
OCCCN1CCc2[nH]nc(C(c3ccccc3)c3ccccc3)c2C1	-10.74
O=C(CCNc1ncccn1)NCCc1ccn(-c2ccccc2)n1	0.9035
NC(=O)CN1CCC(NC(=O)N2CCCC2c2ccncc2)CC1 (stereo not drawn)	-10.76
COCCCN(C(=O)c1ccc(-n2ccnc2)cc1)C1CCN(C)CC1	-6.688
O=C(c1cccnc1O)N1CCC(COc2ccccc2)CC1	-5.095
Cc1cc(NC(=O)CN2CCCC2c2noc(C(C)C)n2)n(C)n1 (stereo not drawn)	-5.63
Cc1ccc(N2CC[C@]3(O)CCN(CCN4CCCC4=O)C[C@@H]3C2)nn1	-23.37
CN(CCCc1cc(-c2ccc(F)cc2)n[nH]1)C(=O)CCn1cncn1	-5.05
COCCc1noc(CN2CCOC(Cn3cc(C)cn3)C2)n1 (stereo not drawn)	92.63
CC(C)c1nc(CN(C)C(=O)CNS(=O)(=O)c2cccs2)cs1	-16.12
COC1CCN(C(=O)Nc2cc(C(F)(F)F)c[nH]c2=O)CC1	107.9
COc1ccccc1NC(=O)NCCCC(=O)Nc1cn[nH]c1	3.089
CSCCCN1CCn2nc(CNC(C)=O)cc2C1	-21.5
CC(C)C[C@@H]1N[C@H](C(=O)NCC2CC2)Cc2c[nH]c3cccc1c23	1.644
CN(C)CCNCC1(O)CCCN(Cc2cccc(F)c2F)C1=O (stereo not drawn)	-8.676

SMILES	Percent Effect [%]
CCn1nc(C)cc1C(=O)OCCNC(=O)c1ccccc1	-11.83
CCOCC1C[C@@H]2OCCN(C(=O)c3ccc[nH]3)[C@H]2C1 (stereo partly drawn)	-14
CCN(C)C1COC2(CCN(C(=O)c3ccc4[nH]ccc4c3)CC2)C1 (stereo not drawn)	-14.16
Cc1nn(C)c(N(C)C)c1CNCC(O)COc1ccc(F)cc1 (stereo not drawn)	-24.06
O=C(C[S+]([O-])Cc1csc(C2CCCC2)n1)Nc1ccccc1 (stereo not drawn)	0.09199
Cc1ccc(CNC(=O)NCCCn2nc3ccccn3c2=O)s1	0.9307
O=C(Cn1cnnn1)Nc1ccc(F)cc1OCC1CC1	11.02
CC(C(=O)NCc1ccnc(Oc2ccc(F)cc2)c1)n1cncn1 (stereo not drawn)	-19.79
CCCN1CCN(C(=O)c2cccc3cccnc23)[C@H]2CS(=O)(=O)C[C@H]21	-6.939
Cc1nc(CCC(=O)N2Cc3cnc(-c4ccccc4)nc3C2)n[nH]1	-6.082
CC1=Nc2c(c(O)nn2C(C)C)C(c2cnn(C)c2)S1 (stereo not drawn)	103.6
COc1ccc(OCC(=O)NS(=O)(=O)c2cc(F)ccc2F)cc1	18.57
O=C(C1CC1)N1C[C@@H](F)[C@@H](OCc2nc3ccccc3o2)C1	-16.99
Cc1nonc1C(=O)N1CC[C@@]2(O)CCN(C3CCCCC3)C[C@H]2C1	-5.278
Cc1nc(C(C)C)ncc1C(=O)N1CCc2c(nc(N(C)C)[nH]c2=O)C1	-2.755
CC(C)NC(=O)c1noc2c1CN(Cc1cnn(C)c1)CC2	212.5
CCS(=O)(=O)N1CCOC(CCCc2ccccc2)C1 (stereo not drawn)	-15.33
Cc1ccsc1C(=O)NCc1cccnc1N(C)CCc1ccccn1	-9.716
CS(=O)(=O)N1CCCC12CCCN(S(=O)(=O)c1cccc(F)c1)C2 (stereo not drawn)	85.55
Cc1cc(C)c(CNC(=O)NCCNc2cnccn2)c(=O)[nH]1	6.343
CC(CC#N)N(C)Cc1ccccc1F (stereo not drawn)	11.31
CC(NC(=O)N1CCc2ccccc2C1)c1nncn1C (stereo not drawn)	-2.02

SMILES	Percent Effect [%]
CN(C)C(=O)N[C@H]1CN(Cc2ccc3c(c2)OCO3)[C@@H]2CCCO[C@H]12.O=C(O)C(F)(F)F	93.48
COCCC(=O)N1CC2(CCN(Cc3ccncc3)CC2)C1	12.72
Cc1cccc(NC(=O)N2CCn3cnc(COCC4CC4)c3C2)c1	96.57
Cc1cc(C(=O)N2C[C@H](CO)C[C@H](CN3CCOCC3)C2)nc(C)n1	-11.42
O=C(c1ccc2c(c1)CCCC2)N1CCCC(n2cncn2)C1 (stereo not drawn)	100.2
COc1ccc(Oc2ncccc2NC(=O)N2CC[C@H](O)C2)cc1	8.282
CNC(=O)c1nc(CN2CCOC(Cc3ccc(F)cc3)C2)no1 (stereo not drawn)	-1.093
NC(=O)C1CN(Cc2c[nH]cn2)CCN(C2CCOCC2)C1 (stereo not drawn)	-9.995
O=C(NCCOCC(F)(F)F)c1ccc(-c2ccco2)[nH]c1=O	3.056
CCOC1CCCN(C(=O)NCCc2ccn(-c3ccccc3)n2)C1 (stereo not drawn)	9.361
C=C(C)COc1cccc(CNC(CC)c2ccnn2C)c1 (stereo not drawn)	-16.98
COc1ccc(CN(C)C2CCN(C(=O)C(C)C)CC2)c2cccnc12	-16.31
COc1cc(C(F)(F)F)sc1C(=O)O	103.8
CS(=O)(=O)c1cccc2c1CCCN2C(=O)Cc1cccc(F)c1	14.6
CC(C)(C)CC(=O)N1[C@@H](c2ccco2)[C@@H](CO)C[C@]12CCCCNC2=O	102.1
CCN(CC)C(=O)NCCc1ccn(-c2ccccc2)n1	134.9
CN(Cc1ccco1)C[C@H]1OC[C@@H]2CN(c3ncc(F)cn3)CC[C@@H]21.O=C(O)C(F)(F)F.O=C(O)C(F)(F)F	81.17
CCN1CCNC(=O)C12CCN(C(=O)Cc1ccsc1)CC2	113.3
Cc1cccc(C(=O)N2CCc3ncnc(C4CCOC4)c3CC2)n1.O=C(O)C(F)(F)F (stereo not drawn)	-11.48
CS(=O)(=O)N1CCCC12CCN(Cc1nccs1)CC2.O=C(O)C(F)(F)F	-14.48

From ChEMBL document CHEMBL3988442, “University of Dundee, Small-Polar-MMV Screening Library” (2021)
